PubChem BioAssay (Tox21)
Values joined by “and” are separate entries in the source; they are usually repeats but may differ in a detail not shown here. Identical values can stand only once. Results filed as inconclusive are left out. Active and inactive are the calls of the source. Unless noted, calls follow the shape of the dose curve; as a rule, active = well fitted curve in the direction sought with a large enough effect in the repeat runs; inconclusive = weak or mixed curves; inactive = no such curve, though single readings can be large; an effect the other way counts as inactive or inconclusive.

Assays:
[1] = qHTS assay to identify small molecule antagonists of the estrogen related receptor (ERR) signaling pathway from Tox21 library - cell viability counter screen (AID 1224834); also: nearly all actives have a fitted effect of over 30% in size
Summary of the method: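 Viability readout (CellTiter-Fluor fluorescence, 30 min at 37 C) multiplexed with the ERR assay; cells treated 17.5 h at 37 C with compounds delivered in DMSO.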

[2] = molecular target: Luciferin 4-monooxygenase (Photinus pyralis) (UniProt P08659); assay: qHTS assay to identify small molecule inhibitors of firefly luciferase (AID 1224835); also: nearly all actives have a fitted effect of over 25% in size; also: potency is read from the fitted curve at half-maximal effect
Summary of the method: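 Quantitative HTS format; KM concentrations of both substrates. Purified P. pyralis FLuc activity quantified from luminescence images.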

[3] = qHTS assay to identify small molecule agonists of the constitutive androstane receptor (CAR) signaling pathway - cell viability counter screen (AID 1224836); also: series mostly up to about 92 µM; nearly all actives have a fitted effect of over 45% in size
Summary of the method: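 Counter screen multiplexed with the CAR reporter readout: HepG2 cells co-transfected with hCAR and the CYP2B6-2.2kb construct receive a 15-concentration compound series and 0.75 uM PK11195 (final), then CellTiter-Fluor fluorescence is read after 23 h.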

[4] = qHTS assay to identify small molecule antagonists of the constitutive androstane receptor (CAR) signaling pathway - cell viability counter screen (AID 1224837); also: series mostly up to about 92 µM; nearly all actives have a fitted effect of over 45% in size
Summary of the method: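 Fluorescence from CellTiter-Fluor served as the viability signal. Human hepatoma HepG2 cells stably bearing hCAR and CYP2B6-2.2kb received compound plus CITCO (50 nM final) for 23 hr.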

[5] = molecular target: Nuclear receptor subfamily 1 group I member 3 (Homo sapiens) (UniProt Q14994); assay: qHTS assay to identify small molecule antagonists of the constitutive androstane receptor (CAR) signaling pathway (AID 1224838);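 also: HepG2 cells stably expressing hCAR with CYP2B6 luciferase reporter stimulated by CITCO; nearly all actives have a fitted effect of over 40% in size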
Summary of the method: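 Quantitative HTS in double-stable HepG2-CYP2B6-hCAR cells. After 4 h plating, cells get compound (15 concentrations) and CITCO at 50 nM final, incubate 24 h at 37 C, then ONE-Glo luminescence is read.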

[6] = molecular target: Nuclear receptor subfamily 1 group I member 3 (Homo sapiens) (UniProt Q14994); assay: qHTS assay to identify small molecule agonists of the constitutive androstane receptor (CAR) signaling pathway (AID 1224839); also: nearly all actives have a fitted effect of over 15% in size; also: potency is read from the fitted curve at half-maximal effect; as to activation: series mostly up to about 92 µM
Summary of the method: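 A 15-concentration quantitative screen uses HepG2 cells co-transfected stably with human CAR and CYP2B6-2.2kb reporter. Treatment lasts 24 h with 0.75 uM PK11195 final present; ONE-Glo luminescence is the signal.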

[7] = qHTS assay to identify small molecule antagonists of the estrogen related receptor signaling pathway with the pleiotropic PPARgamma coactivator (PGC) from Tox21 10K library - cell viability counter screen (AID 1224840; active = well fitted cell-killing curve with a large enough effect in the repeat runs, not every such curve was filed as active; also: nearly all actives have a fitted effect of over 40% in size)
Summary of the method: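 Compounds in DMSO, alongside positive and negative controls, were pinned onto PGC/ERR cells (2,000 per well). Exposure lasted 17.5 hours at 37 C, followed by a 30-minute CellTiter-Fluor incubation and fluorescence reading.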

[8] = qHTS assay to identify small molecule antagonists of the estrogen related receptor signaling pathway with the pleiotropic PPARgamma coactivator (PGC) from Tox21 10K library (AID 1224841; call rule not given here; also: series mostly up to about 92 µM; actives are mostly falling curves and most rising ones were filed inactive; nearly all actives have a fitted effect of over 50% in size)
Summary of the method: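 Compound exposure ran 18 hours at 37 C in PGC/ERR cells (2,000/well) that had first rested 6 hours in a 37 C/5% CO2 incubator. Luciferase activity was then detected with One-Glo after a 30-minute room-temperature step.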

[9] = qHTS assay to identify small molecule agonists of the estrogen related receptor signaling pathway with the pleiotropic PPARgamma coactivator (PGC) from Tox21 10K library (AID 1224842); also: nearly all actives have a fitted effect of over 15% in size
Summary of the method: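 PGC/ERR reporter cells (NTP line) were seeded 2,000 per well, rested 6 h at 37 C/5% CO2, then pin-dosed with compounds in DMSO for 18 h at 37 C; luciferase read by One-Glo luminescence after 30 min at room temperature.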

[10] = molecular target: Thyrotropin receptor (Homo sapiens) (UniProt P16473); assay: qHTS assay to identify small molecule agonists of the thyroid stimulating hormone receptor (TSHR) signaling pathway (AID 1224843; calls by dose curve; also: nearly all actives have a fitted effect of over 45% in size)
Summary of the method: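 Cell line HEK293 with TSHR; density 800/well. Exposure 30 min RT. Readout HTRF cAMP (cAMP-d2/anti-cAMP-cryptate), 1 h RT before reading.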

[11] = qHTS assay to identify small molecule agonists of the hypoxia (HIF-1) signaling pathway - cell viability counter screen (AID 1224844; calls by dose curve; also: nearly all actives have a fitted effect of over 50% in size)
Summary of the method: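 Luminescent ATP content (CellTiter-Glo, 30 min, room temperature) served as the viability measure in HRE-bla ME-180 cells exposed to compounds for 17 hrs in low-serum medium (0.5% dialyzed FBS).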

[12] = qHTS assay to identify small molecule agonists of H2AX (AID 1224845; active = well fitted activation curve with a large enough effect in the signal ratio in the repeat runs, not every such curve was filed as active; the % refers to the signal ratio)
Summary of the method: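 Wild-type CHO-K1 cells plated overnight, then exposed 3 hr at 37C to compounds at 15 concentrations (0.76% DMSO). Lysed, then HTRF anti-pH2AX(S139)-cryptate/anti-H2AX-d2 detection after 24 hr at room temperature; emissions 665 and 620 nm.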

[13] = qHTS assay to identify small molecule agonists of the hypoxia (HIF-1) signaling pathway (AID 1224846; active = well fitted activation curve with a large enough effect in the signal ratio in the repeat runs, not every such curve was filed as active; the % refers to the signal ratio)
Summary of the method: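 Measured by blue/green FRET after loading CCF4-AM: beta-lactamase expressed from a hypoxia response element in ME-180 cells. Test agents were delivered in DMSO and left 17 hrs; cells had been plated 5 hrs earlier in low-serum (0.5% dialyzed FBS) medium.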

[14] = qHTS assay to identify small molecule agonists of H2AX - cell viability counter screen (AID 1224847; calls by dose curve; also: top concentration of the series differs between compounds; nearly all actives have a fitted effect of over 30% in size)
Summary of the method: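 We seed wild-type CHO-K1 cells overnight, treat them for 3 hr at 37C with compounds in 15-concentration series, and quantify remaining viability by CellTiter-Glo luminescence.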

[15] = qHTS assay to identify small molecule antagonists of the estrogen related receptor (ERR) signaling pathway from Tox21 library (AID 1224848); also: nearly all actives have a fitted effect of over 50% in size
Summary of the method: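 Screening used an ERR reporter line supplied by NTP, exposed for 18 h at 37 C to library compounds delivered in DMSO. Signal was luciferase luminescence developed with ONE-Glo at room temperature for 30 min.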

[16] = qHTS RealTime-Glo MT Cell Viability Assay in HepG2 cells - 24 hour (AID 1224867); also: nearly all actives have a fitted effect of over 50% in size
Summary of the method: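 Cells + NanoLuc/prosubstrate dispensed (600 cells/well) → 5 h at 37 C/5% CO2 → compounds in DMSO transferred → 40 h incubation at 37 C, luminescence read at 0, 8, 16, 24, 32, 40 h.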

[17] = qHTS RealTime-Glo MT Cell Viability Assay in HEK293 cells - 32 hour (AID 1224868)
Summary of the method: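 Tox21 10K qHTS, HEK293, 600 cells/well, RealTime-Glo reagent co-dispensed with cells; 5 h preincubation, compound by pintool, 37 C, luminescence at 0–40 h.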

[18] = A CellTox Green Cytotoxicity Assay to monitor cytotoxicity in HEK293 cells - 0 hour (AID 1224869); also: nearly all actives have a fitted effect of over 50% in size
Summary of the method: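 Each value comes from one timepoint of a single continuous run in which HEK293 cells with CellTox Green were exposed to compound for up to 40 h at 37 C, dye fluorescence rising with cell death.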

[19] = qHTS RealTime-Glo MT Cell Viability Assay in HepG2 cells - 40 hour (AID 1224870); also: nearly all actives have a fitted effect of over 50% in size
Summary of the method: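 HepG2 cells mixed with RealTime-Glo MT reagents (NanoLuc plus cell-permeant prosubstrate) were seeded at 600 cells/well, incubated 5 h at 37 C/5% CO2, then pinned with compounds in DMSO; nonlytic luminescence tracked viability during 40 h treatment.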

[20] = qHTS assay to identify small molecule agonists of the estrogen related receptor signaling pathway with the pleiotropic PPARgamma coactivator (PGC) (AID 1224823)
Summary of the method: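 Steps: plate PGC/ERR cells at 2,000 cells/well; incubate 6 h, 37 C/5% CO2; pin-transfer compounds (DMSO); incubate 18 h, 37 C; add One-Glo; 30 min RT; read luminescence.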

Measured: Potency

Luciferin 4-monooxygenase (Photinus pyralis), sequence (P08659 whole entry, looked up): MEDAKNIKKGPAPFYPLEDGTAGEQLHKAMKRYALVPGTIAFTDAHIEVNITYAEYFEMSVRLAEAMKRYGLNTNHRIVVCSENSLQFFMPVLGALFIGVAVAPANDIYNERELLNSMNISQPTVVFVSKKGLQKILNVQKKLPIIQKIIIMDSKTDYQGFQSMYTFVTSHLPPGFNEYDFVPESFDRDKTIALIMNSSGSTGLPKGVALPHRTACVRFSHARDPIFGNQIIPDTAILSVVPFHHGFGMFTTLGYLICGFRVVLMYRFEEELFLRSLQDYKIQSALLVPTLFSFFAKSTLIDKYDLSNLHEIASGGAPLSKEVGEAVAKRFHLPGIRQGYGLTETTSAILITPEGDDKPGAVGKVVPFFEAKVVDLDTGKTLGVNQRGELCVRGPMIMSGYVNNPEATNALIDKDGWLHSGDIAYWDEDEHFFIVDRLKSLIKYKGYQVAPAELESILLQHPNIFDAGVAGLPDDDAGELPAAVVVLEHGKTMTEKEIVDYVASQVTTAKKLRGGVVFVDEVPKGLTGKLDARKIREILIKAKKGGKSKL
Nuclear receptor subfamily 1 group I member 3 (Homo sapiens), sequence (Q14994 whole entry, looked up): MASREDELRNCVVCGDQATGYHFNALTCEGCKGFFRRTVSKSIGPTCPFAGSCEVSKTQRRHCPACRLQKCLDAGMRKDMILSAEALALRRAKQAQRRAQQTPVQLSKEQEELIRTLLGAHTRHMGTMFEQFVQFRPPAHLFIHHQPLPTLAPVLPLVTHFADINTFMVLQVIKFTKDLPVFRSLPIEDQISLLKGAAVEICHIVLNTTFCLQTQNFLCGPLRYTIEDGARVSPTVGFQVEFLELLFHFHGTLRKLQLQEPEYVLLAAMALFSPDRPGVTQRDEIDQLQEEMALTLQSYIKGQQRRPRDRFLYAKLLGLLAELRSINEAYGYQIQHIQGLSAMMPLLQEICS
Thyrotropin receptor (Homo sapiens), sequence (P16473 whole entry, looked up): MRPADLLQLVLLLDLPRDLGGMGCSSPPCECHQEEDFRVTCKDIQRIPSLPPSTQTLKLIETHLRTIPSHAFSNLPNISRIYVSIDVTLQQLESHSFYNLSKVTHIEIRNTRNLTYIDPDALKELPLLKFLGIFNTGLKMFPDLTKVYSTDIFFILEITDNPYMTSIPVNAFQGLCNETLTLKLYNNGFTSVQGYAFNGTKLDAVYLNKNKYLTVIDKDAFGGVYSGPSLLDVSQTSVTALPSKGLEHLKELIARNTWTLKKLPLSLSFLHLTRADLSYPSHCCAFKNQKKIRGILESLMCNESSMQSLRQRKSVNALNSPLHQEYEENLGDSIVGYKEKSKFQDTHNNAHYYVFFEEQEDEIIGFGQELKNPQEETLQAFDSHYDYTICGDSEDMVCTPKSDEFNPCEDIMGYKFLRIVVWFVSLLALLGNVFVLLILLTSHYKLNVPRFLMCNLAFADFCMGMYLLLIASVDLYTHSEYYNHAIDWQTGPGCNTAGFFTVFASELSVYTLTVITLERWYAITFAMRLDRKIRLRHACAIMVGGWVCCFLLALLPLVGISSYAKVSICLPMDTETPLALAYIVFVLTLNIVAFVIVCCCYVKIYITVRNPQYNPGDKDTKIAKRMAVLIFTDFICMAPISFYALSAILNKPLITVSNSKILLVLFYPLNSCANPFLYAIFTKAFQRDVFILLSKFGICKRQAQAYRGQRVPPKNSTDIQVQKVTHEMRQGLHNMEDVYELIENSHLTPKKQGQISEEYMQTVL

Cc1ccc2ncccc2c1
not listed: [20]
inactive: all other assays above

CC(C)(Oc1ccc(CCNC(=O)c2ccc(Cl)cc2)cc1)C(=O)O
active: [2] 35.6 µM
not listed: [13]
inactive: all other assays above

COc1ccc(OC)cc1
not listed: [20]
inactive: all other assays above

NCCNCCN
not listed: [10] | [20]
inactive: all other assays above

O=C(OCC1CCC2OC2C1)C1CCC2OC2C1 (configuration not stated)
not listed: [8] | [9] | [15] | [20]
inactive: all other assays above

CN(C)CCOC(=O)COc1ccc(Cl)cc1
not listed: [5] | [6] | [13]
inactive: all other assays above

CCCCCCCCCCCC(=O)OC
not listed: [8] | [9] | [15] | [20]
inactive: all other assays above

O=C1c2ccccc2CCc2ccccc21
active: [6] 31.3 µM and 26.6 µM
not listed: [12] | [20]
inactive: all other assays above
